Measurements taken from article PMC7862700, “An all-to-all approach to the identification of sequence-specific readers for epigenetic DNA modifications on cytosine”.

Columns and labels:
Experiment in all cases: DAPPL (digital affinity profiling via proximity ligation, sequencing); 10 mM Tris-HCl pH 7.5, 50 mM NaCl, 1 mM DTT, 4% glycerol, room temperature, 30 min; GST-TFs on glutathione beads, 16-mer random dsDNA library, 0.1% formaldehyde crosslink after washing; high values mean tight binding
Details in all cases: protein: recombinant; tags: N-terminal GST; dsDNA, one strand shown
ETV5 = ETV5 (Homo sapiens, UniProt P41161 1-510)
In short: (§1)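 Binding signal is each hexamer's read frequency for a factor divided by its frequency in the tag-only sample. The factors were GST-fused human transcription factors from yeast, captured on glutathione beads, DNA-barcoded and pooled with that sample. Pools were incubated with 200 nmole of a random double-stranded 16-mer DNA library in Tris/NaCl/DTT/glycerol buffer at room temperature for 30 min, then washed, crosslinked with 0.1% formaldehyde, proximity-ligated with BsaI/T4 ligase (1 h, 37 °C), PCR-amplified and sequenced on an Illumina NextSeq500.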

ELF4 = ELF4 (Homo sapiens, UniProt Q99607 1-663)
In short: as §1

ETV2 = target: T1, ETV2 (Homo sapiens, UniProt O00321 1-342)
T1 sequence: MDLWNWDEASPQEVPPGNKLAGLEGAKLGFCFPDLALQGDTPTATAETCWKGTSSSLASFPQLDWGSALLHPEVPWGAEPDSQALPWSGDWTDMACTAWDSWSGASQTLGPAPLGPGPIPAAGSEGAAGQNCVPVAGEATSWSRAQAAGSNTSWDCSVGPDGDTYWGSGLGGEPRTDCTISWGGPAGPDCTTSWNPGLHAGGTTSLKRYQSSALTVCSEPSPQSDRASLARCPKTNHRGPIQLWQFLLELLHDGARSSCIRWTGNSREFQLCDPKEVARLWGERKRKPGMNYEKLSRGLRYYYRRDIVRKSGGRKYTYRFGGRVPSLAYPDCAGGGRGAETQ
In short: as §1

ELF3 = target: T2, ELF3 (Homo sapiens, UniProt P78545 1-371)
T2 sequence: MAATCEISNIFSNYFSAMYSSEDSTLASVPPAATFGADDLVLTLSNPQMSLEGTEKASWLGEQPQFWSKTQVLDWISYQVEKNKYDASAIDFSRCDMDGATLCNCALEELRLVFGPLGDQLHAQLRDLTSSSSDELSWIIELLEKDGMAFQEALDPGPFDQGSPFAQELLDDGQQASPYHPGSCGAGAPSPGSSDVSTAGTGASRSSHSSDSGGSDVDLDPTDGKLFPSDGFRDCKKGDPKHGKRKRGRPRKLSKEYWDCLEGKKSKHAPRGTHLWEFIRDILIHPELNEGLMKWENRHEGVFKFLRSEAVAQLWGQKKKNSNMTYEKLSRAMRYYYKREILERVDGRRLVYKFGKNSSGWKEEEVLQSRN
In short: as §1

ETV1 = ETV1 (Homo sapiens, UniProt P50549 1-477)
In short: as §1

ERF = target: T3, ERF (Homo sapiens, UniProt P50548 1-548)
T3 sequence: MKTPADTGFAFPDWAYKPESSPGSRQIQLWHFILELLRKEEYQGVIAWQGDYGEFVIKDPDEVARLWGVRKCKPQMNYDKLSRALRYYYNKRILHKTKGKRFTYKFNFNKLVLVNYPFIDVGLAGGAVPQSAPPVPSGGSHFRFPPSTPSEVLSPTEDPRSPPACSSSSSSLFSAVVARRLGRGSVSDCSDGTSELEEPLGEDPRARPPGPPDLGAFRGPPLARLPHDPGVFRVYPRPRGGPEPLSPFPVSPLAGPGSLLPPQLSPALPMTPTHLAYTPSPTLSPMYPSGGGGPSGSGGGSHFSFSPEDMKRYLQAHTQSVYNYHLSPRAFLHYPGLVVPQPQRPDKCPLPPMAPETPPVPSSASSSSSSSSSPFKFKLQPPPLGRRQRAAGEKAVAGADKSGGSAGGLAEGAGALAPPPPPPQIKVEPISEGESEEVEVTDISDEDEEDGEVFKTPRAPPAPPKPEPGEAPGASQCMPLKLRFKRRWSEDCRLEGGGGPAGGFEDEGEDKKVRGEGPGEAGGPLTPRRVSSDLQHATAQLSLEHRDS
In short: as §1

ETV3L = target: T4, ETV3L (Homo sapiens, UniProt Q6ZN32 1-361)
T4 sequence: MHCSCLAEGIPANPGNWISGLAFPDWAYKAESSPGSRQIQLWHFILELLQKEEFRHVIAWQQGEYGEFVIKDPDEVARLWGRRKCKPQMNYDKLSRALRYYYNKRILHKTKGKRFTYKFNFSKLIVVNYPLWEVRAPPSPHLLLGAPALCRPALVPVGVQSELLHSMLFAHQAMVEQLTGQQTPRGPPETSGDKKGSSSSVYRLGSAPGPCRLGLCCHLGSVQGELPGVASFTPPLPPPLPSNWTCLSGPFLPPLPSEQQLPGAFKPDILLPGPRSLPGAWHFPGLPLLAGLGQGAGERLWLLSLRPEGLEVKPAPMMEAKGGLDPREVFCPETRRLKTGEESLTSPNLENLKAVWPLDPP
In short: as §1

ETS2 = target: T5, ETS2 (Homo sapiens, UniProt P15036 1-469)
T5 sequence: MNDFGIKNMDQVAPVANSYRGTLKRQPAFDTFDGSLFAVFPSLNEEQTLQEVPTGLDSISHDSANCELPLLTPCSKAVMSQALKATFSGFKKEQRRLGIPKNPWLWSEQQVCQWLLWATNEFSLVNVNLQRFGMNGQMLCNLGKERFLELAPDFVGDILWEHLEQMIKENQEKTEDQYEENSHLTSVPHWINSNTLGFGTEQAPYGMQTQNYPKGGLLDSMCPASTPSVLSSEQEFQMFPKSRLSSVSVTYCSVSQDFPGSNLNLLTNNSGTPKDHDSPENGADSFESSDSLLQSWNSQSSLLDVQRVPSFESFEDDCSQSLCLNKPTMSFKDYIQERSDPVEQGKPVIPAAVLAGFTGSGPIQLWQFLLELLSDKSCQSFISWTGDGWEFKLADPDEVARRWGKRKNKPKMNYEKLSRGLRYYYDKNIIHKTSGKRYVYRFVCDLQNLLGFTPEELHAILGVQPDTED
In short: as §1

ETV7 = target: T6, ETV7 (Homo sapiens, UniProt Q9Y603 1-341)
T6 sequence: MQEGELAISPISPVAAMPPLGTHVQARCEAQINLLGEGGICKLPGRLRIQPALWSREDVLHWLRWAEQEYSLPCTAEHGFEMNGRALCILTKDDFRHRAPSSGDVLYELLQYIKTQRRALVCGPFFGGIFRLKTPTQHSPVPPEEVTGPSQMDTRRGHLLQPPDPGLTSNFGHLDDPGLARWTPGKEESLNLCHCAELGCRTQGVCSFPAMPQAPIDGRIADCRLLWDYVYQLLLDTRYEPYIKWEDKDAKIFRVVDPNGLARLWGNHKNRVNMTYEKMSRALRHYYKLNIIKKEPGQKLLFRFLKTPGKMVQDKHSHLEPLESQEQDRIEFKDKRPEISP
In short: as §1

ETV3 = target: T7, ETV3 (Homo sapiens, UniProt P41162-2 1-143)
T7 sequence: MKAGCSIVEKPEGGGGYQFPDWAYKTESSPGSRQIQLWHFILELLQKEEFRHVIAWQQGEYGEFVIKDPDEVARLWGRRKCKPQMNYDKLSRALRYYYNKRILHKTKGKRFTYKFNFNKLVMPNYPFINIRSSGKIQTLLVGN
In short: as §1

Sequence of ELF4 (Q99607 whole entry): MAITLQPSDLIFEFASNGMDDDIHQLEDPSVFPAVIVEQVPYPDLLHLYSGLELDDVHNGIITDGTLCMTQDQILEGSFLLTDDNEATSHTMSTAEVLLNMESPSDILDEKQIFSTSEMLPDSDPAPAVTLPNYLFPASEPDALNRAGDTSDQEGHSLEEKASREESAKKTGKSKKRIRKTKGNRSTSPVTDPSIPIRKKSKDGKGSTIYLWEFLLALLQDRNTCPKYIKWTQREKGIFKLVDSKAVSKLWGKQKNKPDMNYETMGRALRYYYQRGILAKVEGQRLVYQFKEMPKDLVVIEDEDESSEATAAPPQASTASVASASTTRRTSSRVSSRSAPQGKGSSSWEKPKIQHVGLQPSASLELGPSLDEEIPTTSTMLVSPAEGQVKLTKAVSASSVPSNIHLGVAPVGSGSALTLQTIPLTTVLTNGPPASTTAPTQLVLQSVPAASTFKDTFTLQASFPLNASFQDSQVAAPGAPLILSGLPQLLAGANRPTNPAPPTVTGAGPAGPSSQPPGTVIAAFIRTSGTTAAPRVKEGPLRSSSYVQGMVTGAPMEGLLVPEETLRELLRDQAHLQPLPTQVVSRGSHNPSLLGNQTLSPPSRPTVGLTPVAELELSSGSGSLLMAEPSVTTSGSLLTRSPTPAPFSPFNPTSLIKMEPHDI
Sequence of ETV1 (P50549 whole entry): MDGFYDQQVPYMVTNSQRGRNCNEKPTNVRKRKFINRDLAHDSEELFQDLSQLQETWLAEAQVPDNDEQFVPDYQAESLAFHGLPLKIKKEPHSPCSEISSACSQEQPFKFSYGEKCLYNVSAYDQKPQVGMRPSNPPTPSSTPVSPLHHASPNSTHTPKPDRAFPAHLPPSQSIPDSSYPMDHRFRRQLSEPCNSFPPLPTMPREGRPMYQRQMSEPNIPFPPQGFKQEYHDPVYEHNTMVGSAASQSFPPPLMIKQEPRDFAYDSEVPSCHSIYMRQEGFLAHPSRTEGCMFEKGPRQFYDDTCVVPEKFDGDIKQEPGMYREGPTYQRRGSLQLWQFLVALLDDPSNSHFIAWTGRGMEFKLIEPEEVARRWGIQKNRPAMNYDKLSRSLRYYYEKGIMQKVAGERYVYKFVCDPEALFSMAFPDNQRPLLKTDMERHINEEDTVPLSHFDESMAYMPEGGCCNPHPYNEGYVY
Sequence of ETV5 (P41161 whole entry, the tested form may be a part): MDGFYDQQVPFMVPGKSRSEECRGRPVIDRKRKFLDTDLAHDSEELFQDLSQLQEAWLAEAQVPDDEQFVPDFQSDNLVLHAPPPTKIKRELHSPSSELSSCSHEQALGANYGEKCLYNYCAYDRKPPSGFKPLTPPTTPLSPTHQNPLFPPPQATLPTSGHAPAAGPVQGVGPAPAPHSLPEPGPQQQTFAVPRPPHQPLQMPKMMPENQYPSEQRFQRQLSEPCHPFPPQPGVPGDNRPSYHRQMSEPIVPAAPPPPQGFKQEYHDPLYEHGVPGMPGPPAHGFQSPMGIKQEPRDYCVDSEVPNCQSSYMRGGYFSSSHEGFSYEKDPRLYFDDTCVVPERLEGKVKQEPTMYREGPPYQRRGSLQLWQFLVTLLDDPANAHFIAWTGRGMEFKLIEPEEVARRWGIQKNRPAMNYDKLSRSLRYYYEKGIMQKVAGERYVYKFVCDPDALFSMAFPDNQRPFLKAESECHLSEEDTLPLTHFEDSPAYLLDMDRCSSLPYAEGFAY

CGATGC
binding signal (ETV5): 1.11 fold enrichment (6-mer frequency, TF over GST control) | binding signal (ELF4): 1.19 fold enrichment (6-mer frequency, TF over GST control) | binding signal (ETV2): 1.15 fold enrichment (6-mer frequency, TF over GST control) | binding signal (ELF3): 1.2 fold enrichment (6-mer frequency, TF over GST control) | binding signal (ETV1): 1.03 fold enrichment (6-mer frequency, TF over GST control) | binding signal (ERF): 1.07 fold enrichment (6-mer frequency, TF over GST control) | binding signal (ETV3L): 1.18 fold enrichment (6-mer frequency, TF over GST control) | binding signal (ETS2): 1.06 fold enrichment (6-mer frequency, TF over GST control) | binding signal (ETV7): 1.04 fold enrichment (6-mer frequency, TF over GST control) | binding signal (ETV3): 1.17 fold enrichment (6-mer frequency, TF over GST control)
